Reference: PubChem BioAssay AID1159580 (chemical genetic matrix, 2015)
Where “and” joins values, the source holds several entries; their conditions need not be identical. Equal values may be shown once. The whole screen tested about 5,500 compounds, of which about 2,000 (36%) were called active. Inconclusive results (about 18%) are left out. Rule as the data show it: active = normalized growth mostly below about 0.91 (no sharp cut-off); inconclusive = no clear call, values can overlap the other calls; inactive = mostly above about 0.92. Some of the results follow.

Experiment: chemical genetic growth profiling, strain panel (AID 1159580);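 also: tested at 20 µM; growth read once vehicle control cultures reached saturation at 30 °C; 1 = growth at the plate median or of vehicle wells; lower values mean less growth of the strain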
Settings: S. cerevisiae deletion strains, growth OD

Measured: normalized growth

Cc1cc(=O)[nH]c(=S)[nH]1
inactive: locus YAL013W, strain DEP1, active compounds read low 1.01 | locus YAL021C, strain ccr4, active compounds read low 0.956 | locus YAL026C, strain drs2, active compounds read low 0.974 | locus YAL030W, strain snc1, active compounds read low 0.98 | locus YBL061C, strain skt5, active compounds read low 0.987 | locus YBR009C, strain hhf1, active compounds read low 0.954 | locus YBR021W, strain FUR4, active compounds read low 0.986 | locus YBR023C, strain chs3, active compounds read low 0.977 | locus YBR171W, strain sec66, active compounds read low 0.987 | locus YBR229C, strain ROT2, active compounds read low 1.01 | locus YBR231C, strain swc5, active compounds read low 0.989 | locus YBR279W, strain paf1, active compounds read low 0.973 | locus YCL011C, strain gbp2, active compounds read low 0.964 | locus YCL016C, strain dcc1, active compounds read low 0.96 | locus YCL029C, strain bik1, active compounds read low 1.02 | locus YCL061C, strain MRC1, active compounds read low 0.926 | locus YCL069W, strain vba3, active compounds read low 0.97 | locus YCR088W, strain abp1, active compounds read low 0.978 | locus YDL005C, strain med2, active compounds read low 0.97 | locus YDL035C, strain GPR1, active compounds read low 0.993 | locus YDL040C, strain nat1, active compounds read low 0.977 | locus YDL074C, strain BRE1, active compounds read low 1.03 | locus YDL101C, strain DUN1, active compounds read low 1.03 | locus YDL134C, strain PPH21, active compounds read low 1 | locus YDL185W, strain tfp1, active compounds read low 1.02 | locus YDL192W, strain arf1, active compounds read low 1 | locus YDR001C, strain nth1, active compounds read low 0.972 | locus YDR069C, strain doa4, active compounds read low 0.982 | locus YDR101C, strain arx1, active compounds read low 0.998 | locus YDR137W, strain rgp1, active compounds read low 0.958 | locus YDR150W, strain NUM1, active compounds read low 1.01 | locus YDR159W, strain sac3, active compounds read low 0.937 | locus YDR162C, strain NBP2, active compounds read low 1.01 | locus YDR195W, strain ref2 0.948 | locus YDR297W, strain sur2, active compounds read low 0.963 | locus YDR318W, strain mcm21, active compounds read low 1.03 | locus YDR334W, strain swr1, active compounds read low 0.973 | locus YDR335W, strain msn5, active compounds read low 0.968 | locus YDR388W, active compounds read low 1.01 | locus YDR392W, strain spt3, active compounds read low 0.929 | locus YDR502C, strain sam2, active compounds read low 0.999 | locus YEL003W, strain gim4, active compounds read low 0.965 | locus YEL037C, strain rad23, active compounds read low 0.98 | locus YEL061C, strain CIN8 (second series), active compounds read low 0.973 | locus YEL061C, strain CIN8, active compounds read low 1 | locus YER015W, strain faa2, active compounds read low 0.989 | locus YER016W, strain bim1, active compounds read low 0.938 | locus YER110C, active compounds read low 1.01 | locus YER111C, strain swi4, active compounds read low 0.976 | locus YER155C, strain BEM2 (second series), active compounds read low 1.01 | locus YER155C, strain BEM2, active compounds read low 1.01 | locus YER167W, strain BCK2, active compounds read low 0.996 | locus YFR010W, strain ubp6, active compounds read low 0.97 | locus YGL078C, strain dbp3, active compounds read low 0.991 | locus YGL086W, strain mad1, active compounds read low 1 | locus YGL167C, strain pmr1, active compounds read low 0.968 | locus YGL173C, strain kem1, active compounds read low 0.968 | locus YGL227W, strain vid30, active compounds read low 0.986 | locus YGL240W, strain doc1, active compounds read low 0.988 | locus YGL248W, strain PDE1, active compounds read low 1.01 | locus YGL253W, strain hxk2, active compounds read low 0.949 | locus YGR078C, strain PAC10, active compounds read low 1.02 | locus YGR135W, strain pre9, active compounds read low 1 | locus YGR229C, strain SMI1, active compounds read low 1.01 | locus YGR252W, strain gcn5, active compounds read low 0.978 | locus YHR013C, strain ard1, active compounds read low 0.914 | locus YHR027C, strain rpn1, active compounds read low 0.965 | locus YHR030C, strain SLT2, active compounds read low 1.01 and 1.08 | locus YHR079C, strain IRE1 (second series), active compounds read low 1.01 | locus YHR079C, strain IRE1, active compounds read low 1.05 | locus YHR094C, strain hxt1, active compounds read low 1.01 | locus YHR129C, strain ARP1, active compounds read low 1.02 | locus YHR142W, strain chs7, active compounds read low 0.952 | locus YHR200W, strain rpn10, active compounds read low 1 | locus YIL066C, strain RNR3, active compounds read low 1.01 | locus YIL073C, strain SPO22, active compounds read low 1.04 | locus YIL125W, strain kgd1, active compounds read low 1 | locus YIR030C, strain dcg1, active compounds read low 1 | locus YJL092W, strain hpr5, active compounds read low 0.987 | locus YJL095W, strain BCK1 (second series), active compounds read low 0.978 | locus YJL095W, strain BCK1, active compounds read low 1.04 | locus YJL115W, strain asf1, active compounds read low 0.97 | locus YJL129C, strain trk1, active compounds read low 0.971 | locus YJL134W, strain LCB3, active compounds read low 1.01 | locus YJL154C, strain vps35, active compounds read low 0.972 | locus YJL164C, strain tpk1, active compounds read low 0.947 | locus YJL166W, strain qcr8, active compounds read low 0.976 | locus YJL168C, strain set2, active compounds read low 1.01 | locus YJL187C, strain SWE1 (second series), active compounds read low 1.03 | locus YJL187C, strain SWE1, active compounds read low 0.976 | locus YJR043C, strain POL32, active compounds read low 1.02 | locus YJR066W, strain TOR1, active compounds read low 0.996
